# Laboratory results: PubChem BioAssay (Tox21)
# Results filed as inconclusive are left out. A number with no mark means an inactive call. Calls of active or inactive are those of the source. The call rests on the fitted dose curve; in most records, active means well fitted activation curve with a large enough effect in the signal ratio in the repeat runs (not every such curve was filed as active); inconclusive means weak or mixed curves; inactive means flat fitted curve, though single readings scatter; the % refers to the signal ratio.
# Experiment: qHTS assay to identify small molecule agonists of H2AX (AID 1224845)
# Conditions: CHO-K1 phospho-H2AX Ser139 HTRF, 3 h; series mostly up to 70.9 µM
# Text: National Center for Advancing Translational Sciences [NCATS]
# NIH Chemical Genomics Center [NCGC]
# U.S. Environmental Protection Agency [EPA]
# National Institutes of Environmental Health Sciences [NIEHS]
# National Toxicology Program [NTP]
# U.S. Food and Drug Administration [FDA]
# HTRF phospho-H2AX (Ser139) assay (Cisbio Bioassays, US) enables the quantitative detection of the histone variant H2AX when phosphorylated on serine 139. When double-stranded DNA breaks, either by ionizing radiation or endogenous physiological processes, H2AX becomes phosphorylated at Ser139. This phospho-Ser139 serves as a sensitive biomarker for the detection of such breaks, localizing the site of DNA repair. So, HTRF phospho-H2AX Ser139 is a pertinent assay to study genome stability, the cell cycle, DNA repair, and it serves as a biomarker for cancer, and to understand aging. Wild type CHO-K1 cells were used to identify the inducers of Phospho-H2AX Ser 139 from the Tox21 10K compound collections.
# Tox21 Assay Protocol Summary:
# The CHO-K1 cells suspended in culture medium containing 10% FBS were dispensed at 1000 cells/ 3 ul/well in 1536-well white wall/solid bottom plates (Greiner Bio-One North America, NC) using a Multidrop Combi (Thermo Fisher Scientific Inc., Waltham, MA). After the assay plates were incubated at 37C overnight, 23 nl of compounds at 15 concentrations (from 5-48 columns) or positive control (from 1 to 4 columns) were transferred to the assay plates using a Pintool station (Wako, San Diego, CA) into each well resulting in a final DMSO concentration of 0.76%. After 3hr incubation at 37C, 1 uL/well Supplemented Lysis buffer (diluted 100 fold blocking reagent in lysis buffer) (HTRF Phospho-H2A.X (S139) Assay kit from Cisbio US Inc., Bedford, MA) was added using a Flying Reagent Dispenser (FRD) (Aurora Discovery, CA). After 10sec spin at 1000 rpm in a plate centrifuge, the assay plates were incubated at room temperature for 30 min. Then followed by the addition of 1 uL/well detection buffer (containing a mixture of two antibodies, one labeled with cryptate, Anti pH2AX (S139)-K and another labeled with d2, Anti H2AX-d2) using FRD. After incubation at room temperature for 24 hr, the time resolved fluorescence at excitation 320 nm and emissions at 665 nm and 620 nm was measured using an Envision plate reader (PerkinElmer, Waltham, MA).
# On the % scale 0 is the no-effect control and ±100 the full control effect.
SMILES,outcome,activation (H2AX phosphorylation)
COc1ccc2c(c1)c(CC(=O)OCC(=O)O)c(C)n2C(=O)c1ccc(Cl)cc1,inactive,
CCS(=O)(=O)c1ccc(OC)c(C(=O)OC)c1,inactive,
N=c1nc(N2CCCCC2)cc(N)n1O,inactive,
COC(=O)NN,inactive,
O=c1[nH]c(=O)n([C@H]2C[C@H](O)[C@@H](CO)O2)cc1I,inactive,
CC(=O)OCC(=O)[C@@]1(O)CC[C@H]2[C@@H]3CCC4=CC(=O)CC[C@]4(C)[C@H]3C(=O)C[C@@]21C,inactive,
COC(=O)C1=C(C)NC(C)=C(C(=O)OC)C1c1ccccc1[N+](=O)[O-],inactive,
CC1(C)C(O)C(C)(C)C1O (stereo not given),inactive,
NC(=O)COCCN1CCN(C(c2ccccc2)c2ccc(Cl)cc2)CC1 (stereo not given),inactive,
NS(=O)(=O)c1ccc(C(=O)O)cc1,inactive,
Nc1cc(=O)[nH]c(N)n1,inactive,
Cc1cccc(C)c1NC(=O)C(C)N (stereo not given),inactive,
C=C(C)C(=O)OCCCCCCCC(C)C,inactive,
CN(C)CCCSc1ccccc1NC(=O)/C=C/c1ccccc1,inactive,
NC(=O)c1cn(Cc2c(F)cccc2F)nn1,inactive,
CC(C)(C)NCCNC(C)(C)C,inactive,
N[C@@H](C(=O)N[C@@H]1C(=O)N2C(C(=O)O)=C(Cl)CS[C@H]12)c1ccccc1,,0.237% [at 14 µM]
COC(=O)c1cc(C(=O)OC)cc(S(=O)(=O)O)c1,inactive,
CCCCOCCOCCOCc1cc2c(cc1CCC)OCO2,inactive,
CCOC(=O)[C@H](CCc1ccccc1)N[C@@H](C)C(=O)N1[C@H](C(=O)O)C[C@@H]2CCC[C@@H]21,inactive,

SMILES,outcome,activation (H2AX phosphorylation)
COc1cc(C(=O)N2CCCCCCC2)cc(OC)c1OC,inactive,
CCN(CC)CCNC(=O)c1cc(S(C)(=O)=O)ccc1OC,inactive,
CCOC(=O)c1ccc(C)cc1,inactive,
C1CN(CCOCCN2CCOCC2)CCO1,inactive,
COC(=O)CCSCCC(=O)OC,inactive,
CC(C)c1cc2c(cc1S(=O)(=O)O)[C@@]1(C)CCC[C@@](C)(C(=O)O)[C@@H]1CC2,inactive,
CC/C=C\CCOC(C)=O,inactive,
C=C(C)CS(=O)(=O)O,inactive,
NC(=O)c1ccc(N)cc1,inactive,
CCCCCCCCS(=O)(=O)Cl,inactive,
CC(C)NCCCC1(C(N)=O)c2ccccc2-c2ccccc21,inactive,
CN1N=C(C(N)=O)CCC1=O,inactive,
Brc1c(NC2=NCCN2)ccc2nccnc12,inactive,
OCCCC1CCCCC1,inactive,
CC(C)=CCCC(C)CC(=O)O (stereo not given),inactive,
Cc1cccn2c(=O)c(-c3nnn[nH]3)cnc12,inactive,
C[C@@H]1CCN(C(=O)[C@H](CCCN=C(N)N)NS(=O)(=O)c2cccc3c2NC[C@H](C)C3)[C@@H](C(=O)O)C1,inactive,
COC(=O)c1ccc(C)cc1C1=NC(C)(C(C)C)C(=O)N1 (stereo not given),inactive,
CN1CCN(c2cc3c(cc2F)c(=O)c(C(=O)O)cn3-c2ccc(F)cc2)CC1,inactive,
C=C[Si](OC(=C)C)(OC(=C)C)OC(=C)C,inactive,
